Results: PubChem BioAssay
Calls of active or inactive are those of the source.

Columns and labels:
[1] = optical density shifts of acrAB sulA E. coli – strain DRC41, OD650, 48 h, E. coli filamentation inducer project, primary screen (AID 1152); conditions: higher = more signal, called active from +8 up or from −8 down;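 note: E. coli MC1000 strain DRC41 lacking acrAB efflux pump and sulA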
[2] = probe aLefty1 binding on compound microarray – biochemical, small-molecule microarray, 635/667 nm fluorescence, primary screen (AID 1153); conditions: higher = more signal;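 note: score merges spot fluorescence with signal-to-noise ratio from the scanned slide images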
[3] = plasmodial surface anion channel blockers, osmotic lysis – cell-based, P. falciparum Indochina, OD700, 1 h, primary screen (AID 1154); conditions: P. falciparum Indochina infected RBC osmotic lysis, higher = more signal, called active from +8 up or from −8 down
[4] = plasmodial surface anion channel blockers, osmotic lysis – cell-based, P. falciparum Indochina, OD700, 2 h, primary screen (AID 1155);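 note: lysis reports solute entry through the parasite surface anion channel PSAC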; conditions: P. falciparum Indochina infected erythrocytes, higher = more signal, called active from +8 up or from −8 down
[5] = changes in parasitized red cell lysis, either direction – P. falciparum Indochina, OD700, 3 h, PSAC antagonist project, primary screen (AID 1156); conditions: P. falciparum-infected erythrocytes, osmotic lysis, higher = more signal, called active from +8 up or from −8 down
[6] = plasmodial surface anion channel blockers, osmotic lysis – cell-based, P. falciparum Indochina, OD700, 18 h, primary screen (AID 1157); conditions: P. falciparum Indochina infected erythrocytes, osmotic lysis OD700, 18 h; higher = more signal, called active from +8 up or from −8 down
[7] = S6 kinase pathway phospho-S6 level changes – cell-based, A549, cytoblot, luminescence, serum-stimulated, primary screen (AID 1158); conditions: 5 h, higher = more signal;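 note: serum-stimulated A549 lung adenocarcinoma cells; signal is phosphorylated S6 detected by cytoblot immunostaining with HRP secondary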
[8] = target: NADPH oxidase 2 (Homo sapiens) (UniProt P04839); assay: compounds shifting NOX2 Amplex Red fluorescence – cell-based, HEK293-NOX2, PMA-stimulated, NOX inhibitor project, primary screen (AID 1159); conditions: 45 min, higher = more signal, called active from +8 up or from −8 down; note: test concentration not given here
Sequence of NADPH oxidase 2 (Homo sapiens) (P04839 whole entry, looked up): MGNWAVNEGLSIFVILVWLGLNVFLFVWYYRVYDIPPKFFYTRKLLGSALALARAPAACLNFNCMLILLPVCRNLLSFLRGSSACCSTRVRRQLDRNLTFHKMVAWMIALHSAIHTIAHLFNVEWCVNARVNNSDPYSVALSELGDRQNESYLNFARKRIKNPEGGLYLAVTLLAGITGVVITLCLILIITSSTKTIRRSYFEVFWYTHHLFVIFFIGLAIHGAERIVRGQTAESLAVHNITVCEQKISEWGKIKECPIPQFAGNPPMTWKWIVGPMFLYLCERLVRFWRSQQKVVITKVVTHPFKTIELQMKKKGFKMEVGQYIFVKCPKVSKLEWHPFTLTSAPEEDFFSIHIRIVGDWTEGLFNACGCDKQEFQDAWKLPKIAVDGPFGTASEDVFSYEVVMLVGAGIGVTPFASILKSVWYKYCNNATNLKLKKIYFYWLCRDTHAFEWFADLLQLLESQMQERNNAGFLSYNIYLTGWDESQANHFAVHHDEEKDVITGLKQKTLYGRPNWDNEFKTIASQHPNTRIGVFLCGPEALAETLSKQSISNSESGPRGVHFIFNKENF

[9] = target: NADPH oxidase 4 (Homo sapiens) (UniProt Q9NPH5); assay: compounds shifting NOX4 Amplex Red fluorescence – cell-based, HEK293-NOX4, tetracycline-induced, NOX inhibitor project, primary screen (AID 1160); conditions: HEK293-NOX4, Amplex Red H2O2 fluorescence, 45 min; higher = more signal, called active from +8 up or from −8 down
Sequence of NADPH oxidase 4 (Homo sapiens) (Q9NPH5 whole entry, looked up): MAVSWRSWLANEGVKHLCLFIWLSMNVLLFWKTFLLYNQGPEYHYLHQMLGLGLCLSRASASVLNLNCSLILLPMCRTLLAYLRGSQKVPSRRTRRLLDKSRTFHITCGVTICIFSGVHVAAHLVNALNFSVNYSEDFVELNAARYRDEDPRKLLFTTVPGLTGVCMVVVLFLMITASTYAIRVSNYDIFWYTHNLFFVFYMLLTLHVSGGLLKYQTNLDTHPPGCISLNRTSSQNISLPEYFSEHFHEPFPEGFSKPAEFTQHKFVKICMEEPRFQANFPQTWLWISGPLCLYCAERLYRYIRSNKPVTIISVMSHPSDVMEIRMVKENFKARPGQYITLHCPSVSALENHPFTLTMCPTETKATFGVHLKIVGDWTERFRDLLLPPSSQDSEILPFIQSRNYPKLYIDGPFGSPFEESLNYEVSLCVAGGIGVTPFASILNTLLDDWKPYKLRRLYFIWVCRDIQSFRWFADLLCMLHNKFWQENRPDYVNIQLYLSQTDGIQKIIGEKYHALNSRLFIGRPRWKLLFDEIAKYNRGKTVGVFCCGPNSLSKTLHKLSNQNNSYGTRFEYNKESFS

[10] = target: NADPH oxidase 5 (Homo sapiens) (UniProt Q96PH1); assay: compounds shifting NOX5 Amplex Red fluorescence – cell-based, HEK293-NOX5, NOX inhibitor project, primary screen (AID 1161); conditions: HEK293-NOX5, ionomycin, 45 min, higher = more signal
Sequence of NADPH oxidase 5 (Homo sapiens) (Q96PH1 whole entry, looked up): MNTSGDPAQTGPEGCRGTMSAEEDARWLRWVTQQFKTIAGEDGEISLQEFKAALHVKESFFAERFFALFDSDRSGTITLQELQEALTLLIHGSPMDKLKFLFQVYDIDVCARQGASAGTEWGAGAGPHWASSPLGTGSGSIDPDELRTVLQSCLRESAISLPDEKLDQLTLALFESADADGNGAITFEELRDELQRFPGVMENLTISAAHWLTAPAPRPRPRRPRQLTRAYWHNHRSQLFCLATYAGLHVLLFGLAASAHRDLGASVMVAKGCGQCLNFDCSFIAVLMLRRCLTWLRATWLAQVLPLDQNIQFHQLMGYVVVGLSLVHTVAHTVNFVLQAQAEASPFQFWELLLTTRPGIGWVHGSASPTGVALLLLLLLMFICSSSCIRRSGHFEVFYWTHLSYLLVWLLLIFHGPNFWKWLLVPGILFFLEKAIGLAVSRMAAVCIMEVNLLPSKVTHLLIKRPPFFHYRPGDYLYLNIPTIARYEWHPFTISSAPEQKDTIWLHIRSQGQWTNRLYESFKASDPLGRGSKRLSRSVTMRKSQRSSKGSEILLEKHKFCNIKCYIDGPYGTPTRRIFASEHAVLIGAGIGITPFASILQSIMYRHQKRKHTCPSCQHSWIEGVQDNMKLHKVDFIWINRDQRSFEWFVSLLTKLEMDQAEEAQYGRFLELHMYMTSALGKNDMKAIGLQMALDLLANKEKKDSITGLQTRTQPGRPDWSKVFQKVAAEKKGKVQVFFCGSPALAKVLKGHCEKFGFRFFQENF

| Compound | z-score [1] | composite z-score [2] | z-score [3] | z-score [4] | z-score [5] | z-score [6] | z-score [7] | z-score [8] | z-score [9] | z-score [10] |
| --- | --- | --- | --- | --- | --- | --- | --- | --- | --- | --- |
| COc1ccc([Si](C)(C)[C@@H]2[C@@H](CCO)O[C@]3(C(=O)N(Cc4ccccc4)c4ccc(NC(=O)[C@H](C)O)cc43)[C@H]2C)cc1 | 0.573 (inactive) | 0.621 | 12.8 (active) | 2.77 (inactive) | -0.919 (inactive) | 1.92 (inactive) | 0.402 | 0.77 (inactive) | 0.452 (inactive) | 1.8 |
| COc1cc(NN2C(C(O)c3ccc(N(C)C)cc3)C=CC3C(=O)N(c4ccccc4)C(=O)C32)cc(OC)c1OC (stereo not given) | -2.71 (inactive) | 0.315 | 1.76 (inactive) | -0.891 (inactive) | 0.742 (inactive) | -0.765 (inactive) | 1.15 | -2.65 (inactive) | -4.37 (inactive) | -4.75 |
| CC[C@@H]1C=C(C(=O)O)[C@H](c2ccccc2)N1S(=O)(=O)c1ccc(C)cc1 | -1.24 (inactive) | -0.0984 | 1 (inactive) | 0.72 (inactive) | -0.393 (inactive) | 0.512 (inactive) | -0.265 | 0.848 (inactive) | -0.114 (inactive) | -0.978 |
| CCOC(=O)C[C@H]1[C@H](OC(=O)Cc2ccc3c(c2)OCO3)[C@@H](NC(=O)c2ccc3ccccc3n2)c2cc(OCCCO)ccc2N1C(=O)c1ccc2ccccc2n1 | 3.01 (inactive) | 0.103 | 15.8 (active) | 2.25 (inactive) | -1.37 (inactive) | -0.0077 (inactive) | 1.3 | 0.11 (inactive) | 0.204 (inactive) | -2.65 |
| O=C1C2C=CC(C(O)C3CC=CCC3)N(Nc3ccccc3)C2C(=O)N1c1ccccc1 (stereo not given) | -1.5 (inactive) | 0.663 | 3.38 (inactive) | -0.228 (inactive) | 1.53 (inactive) | -1.33 (inactive) | 0.879 | -3.1 (inactive) | -4.95 (inactive) | -6.07 |
| COC(=O)[C@@]1(Cc2ccccc2)[C@H]2c3cc(C(=O)N(C)C)n(Cc4ccc(C)o4)c3C[C@H]2CN1C(=O)c1ccccc1 | -1.91 (inactive) | 1.25 | 2.55 (inactive) | -0.381 (inactive) | 0.541 (inactive) | -1.54 (inactive) | 1.97 | -3.27 (inactive) | -2.44 (inactive) | -4.77 |
| O=C1N(Cc2ccccc2)c2ccccc2C[C@]12N=C(c1ccc(OCCCO)cc1)O[C@@H]2c1ccccc1 | -0.522 (inactive) | -0.0968 | 24.8 (active) | 15.7 (active) | 1.41 (inactive) | 2.71 (inactive) | -0.027 | -0.73 (inactive) | 0.472 (inactive) | 0.0935 |
| CC(C)N1C(=O)c2ccccc2[C@@H](C(=O)NCCN2CCOCC2)[C@@H]1c1ccc(CO)cc1 | -0.675 (inactive) | -0.0908 | 2.01 (inactive) | -0.151 (inactive) | 1.24 (inactive) | 0.255 (inactive) | -0.468 | 1.59 (inactive) | 0.675 (inactive) | 0.474 |
| COc1cc2c(cc1O)C(c1cccs1)N(Cc1cc3c(cc1Br)OCO3)CC2 (stereo not given) | -1.8 (inactive) | -0.566 | 10.2 (active) | 2.26 (inactive) | -1.06 (inactive) | 1.41 (inactive) | 0.0127 | -4.19 (inactive) | -2.38 (inactive) | -2.26 |
| OCCCC1=CC(c2ccc(CN3CCCC3)cc2)N(Cc2cc3c(cc2Br)OCO3)CC1 (stereo not given) | 0.0676 (inactive) | 0.192 | 3.7 (inactive) | 0.63 (inactive) | 0.795 (inactive) | 0.601 (inactive) | -0.187 | -3.1 (inactive) | -1.21 (inactive) | -1.2 |
| C=CCC(OC(C)=O)[C@@H]1[C@@H](N(Cc2cccc3ccccc23)C(=O)Cc2ccc(OC)cc2)c2cc(OCCCO)ccc2N1C(=O)c1ccc(-c2ccccc2)cc1 (stereo not given in full) | -0.62 (inactive) | 0.0429 | 0.0926 (inactive) | 0.299 (inactive) | -0.278 (inactive) | 0.263 (inactive) | 0.0614 | -1.33 (inactive) | -0.257 (inactive) | -1.21 |
| O=C1C[C@]2(c3ccc([N+](=O)[O-])cc3)C(=O)N(C3CC3)c3cc(CO)ccc3[C@H]2N1CC12CC3CC(CC(C3)C1)C2 | -0.829 (inactive) | 0.599 | 0.617 (inactive) | -0.0621 (inactive) | 0.474 (inactive) | 0.255 (inactive) | 0.204 | 1.36 (inactive) | -1.64 (inactive) | 0.0712 |
| C#CCN(Cc1ccccc1Br)[C@H](/C=C/c1ccccc1)[C@@H](O)Cc1ccccc1 | 1.47 (inactive) | 0.0999 | 1.22 (inactive) | 0.535 (inactive) | -0.553 (inactive) | 0.132 (inactive) | -0.135 | -0.193 (inactive) | 0.109 (inactive) | -0.639 |
| CCCCC(O)C1C=CC2C(=O)N(C)C(=O)C2N1N(c1ccccc1)c1ccccc1 (stereo not given) | -2.15 (inactive) | 0.475 | 3.81 (inactive) | 1 (inactive) | 1.3 (inactive) | 0.951 (inactive) | -1.05 | -0.334 (inactive) | -1.98 (inactive) | -0.376 |
| [N-]=[N+]=Nc1ccccc1C[C@]1(C(=O)O)COC(c2ccc(OCCCO)cc2)=N1 | -0.541 (inactive) | 0.199 | 23.9 (active) | 8.27 (active) | 4.11 (inactive) | 0.935 (inactive) | -0.103 | -2.44 (inactive) | -0.992 (inactive) | -2.7 |
| C=C(COC)/C(=C/C[C@H](OC(=O)c1ccncc1)c1ccccc1OCCO)c1cc(C(=O)OC)ccc1OC | -0.604 (inactive) | 0.307 | 14 (active) | 2.43 (inactive) | 2.72 (inactive) | 0.773 (inactive) | 0.0976 | -1.21 (inactive) | 0.0788 (inactive) | -1.62 |
| CO[C@H]1O[C@H](CO)[C@@H](OC(=O)CCc2ccccc2)[C@@H]2OC(=O)[C@@H](Cc3ccccc3)C/C=C/C[C@H](Cc3ccccc3)C(=O)O[C@@H]12 | 0.453 (inactive) | -0.0054 | 4.5 (inactive) | 0.829 (inactive) | 1.23 (inactive) | 0.546 (inactive) | 0.658 | -4.56 (inactive) | -0.97 (inactive) | -2 |
| COc1ccc([Si](C)(C)[C@@H]2[C@@H](CCO)O[C@]3(C(=O)N(Cc4ccccc4)c4ccc(N5CCOC5=O)cc43)[C@H]2C)cc1 | 0.519 (inactive) | 0.042 | 3.02 (inactive) | -0.0856 (inactive) | 0.796 (inactive) | -1.09 (inactive) | 2.12 | -0.245 (inactive) | 0.699 (inactive) | -1.07 |
| CCOC(=O)C1=C[C@@H](C(C)C)N(S(=O)(=O)c2ccc(C)cc2)[C@H]1c1ccc(C(F)(F)F)cc1 | -1.58 (inactive) | 0.2 | 0.172 (inactive) | 0.279 (inactive) | -0.422 (inactive) | 0.0209 (inactive) | -0.696 | -0.116 (inactive) | 0.024 (inactive) | 0.599 |
| COc1ccc(CCNC(=O)[C@@]2(Cc3ccccc3I)c3ccccc3C(=O)N(C3CCCCC3)[C@H]2c2ccc(CO)cc2)cc1 | 0.535 (inactive) | -0.104 | 3.52 (inactive) | 0.502 (inactive) | 1.27 (inactive) | -0.31 (inactive) | 3.35 | 0.189 (inactive) | -1.09 (inactive) | -2.19 |
| COc1ccc(C#Cc2ccc3c(c2)[C@]2(C(=O)N3)[C@H](C(=O)O)[C@H]3C(=O)O[C@H](c4ccccc4)[C@H](c4ccccc4)N3[C@@H]2c2ccc(O)cc2)cc1 | 0.384 (inactive) | 0.174 | -2.35 (inactive) | -2.47 (inactive) | -8.72 (active) | -2.8 (inactive) | 2.29 | 0.479 (inactive) | -3.77 (inactive) | -1.13 |
| C=CC[C@@H](OC(=O)Nc1ccc(OC)cc1)c1ccc(O)c(F)c1 | 0.111 (inactive) | 0.109 | 2.93 (inactive) | -0.0384 (inactive) | -1.12 (inactive) | -0.113 (inactive) | -0.386 | -6 (inactive) | -2.91 (inactive) | -3.48 |
| COCCOC(=O)N1C(=O)[C@@]2(c3cc(C#CC4(O)CCCCCC4)ccc31)[C@H](C(=O)Nc1nc3ccccc3s1)[C@H]1C(=O)O[C@H](c3ccccc3)[C@H](c3ccccc3)N1[C@@H]2c1ccc(O)cc1 | 0.0662 (inactive) | 0.219 | 0.4 (inactive) | 0.925 (inactive) | -0.186 (inactive) | 1.47 (inactive) | -0.335 | 1.01 (inactive) | 0.286 (inactive) | 0.785 |
| O=C1OCCC=C[C@H]2OC34C=CCN(c5ccc6ccccc6c5)C(=O)[C@H]3N(CCCO)C(=O)[C@@H]4C12 (stereo not given in full) | 0.181 (inactive) | -0.291 | 0.204 (inactive) | -0.568 (inactive) | 0.676 (inactive) | -1.27 (inactive) | 0.684 | 0.755 (inactive) | -0.644 (inactive) | 0.741 |
| COC(=O)C(CC#Cc1ccc2c(c1)[C@]1(C(=O)N2)[C@H](c2ccc(O)cc2)N2[C@H](c3ccccc3)[C@H](c3ccccc3)OC(=O)[C@H]2[C@@H]1C(=O)NC[C@H](O)c1ccccc1)C(=O)OC | -0.994 (inactive) | -0.0518 | 1.13 (inactive) | 0.353 (inactive) | -0.876 (inactive) | -0.154 (inactive) | -0.256 | 1.39 (inactive) | 0.318 (inactive) | 1.47 |
| COc1cc(C(O)C2C=CC3C(=O)N(C)C(=O)C3N2Nc2ccccc2)cc(OC)c1OC (stereo not given) | -0.283 (inactive) | 0.923 | 1.28 (inactive) | 1.01 (inactive) | 0.508 (inactive) | 1.07 (inactive) | -0.802 | -1.41 (inactive) | -2.12 (inactive) | -2.14 |
